PERK inh: human PERK inhibition, primary cell-based screen. Q9NZJ5. CHO PERK-DD fusion, SEAP luminescence translation reporter. inhibition, % at 5.6 µM. 220,000 tested, 0.17% active. AID 1416;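 active = inhibition above the mean inhibition of all tested compounds plus 3 SD, set separately per screening campaign, cut at about 2.9% in these data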;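 also: PERK kinase domain activated by AP20187 dimerizer at 100 nM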
eIF4E-4G inh: blocks eIF4E binding to eIF4G; P63073+Q04637; TR-FRET eIF4E-eIF4GI(517-606) binding, 2 h; inhibition, % at 21.7 µM; 220,000 tested, 0.37% active; AID 782;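 active = inhibition above about 30%, limit read from the data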
PfM18AAP inh: blocks P. falciparum M18 aspartyl aminopeptidase; recombinant PfM18AAP, H-Glu-NHMec fluorogenic cleavage; inhibition, % at 7.35 µM; 290,000 tested, 1.2% active; AID 1822;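 active = inhibition above the campaign mean inhibition over all tested compounds plus 3 SD, cut at about 28% in these data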
PABP polyA inh: blocks human PABP binding to poly(A) RNA | P11940 | fluorescence polarization | inhibition, % at 35 µM | 290,000 tested, 1% active;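 also: calls also rest on retests at 20 µM and on dose response follow-up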
eIF4H inh: inhibitors of RNA binding by human eIF4H; Q15056; eIF4H fluorescence polarization binding assay; inhibition, % at 35 µM; 290,000 tested, 0.94% active;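 also: calls also rest on retests at 20 µM and on dose response follow-up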
PABP1 MLLE inh: inhibitors of microRNA-mediated deadenylation, human PABP1 MLLE binding; P11940; GST-MLLE / FITC-PAM2 fluorescence polarization; AID 588489; 360,000 tested, 0.36% active; inhibition, % at 20 µM; in the data active = inhibition above about 35%, passing the limit was not always enough
A number is an active result; - = inactive; ? = inconclusive; . = no result shown; + = active, no number; [ ] = remark or other dose. This is a sample that favours compounds with a hit; in the whole collection about 2.4% have one here. Unless noted, no rule for the calls is given here.

SMILES	PERK inh	eIF4E-4G inh	PfM18AAP inh	PABP polyA inh	eIF4H inh	PABP1 MLLE inh
C=C(C)Cn1c(=O)c2c(nc3n2CC(C)CN3Cc2ccccc2)n(C)c1=O (stereo unspecified)	.	.	-	-	-	-
CC1(C)S[C@@H]2[C@H](NC(=O)[C@H](N)c3ccc(O)cc3)C(=O)N2[C@H]1C(=O)O	-	-	-	-	-	-
Cc1ccc(/C=C2\SC(=S)N(C3CCS(=O)(=O)C3)C2=O)o1 (stereo unspecified)	-	-	-	-	-	-
Cc1ccc2c(CC(=O)OCc3cc(=O)n4c(n3)sc3ccccc34)coc2c1	-	-	-	-	70	-
Cc1ccc(-n2c(C)nc3oc4ccccc4c(=O)c3c2=O)cc1	-	-	-	79.9	40.1	-
COc1ccc(S(=O)(=O)Nc2cc(Sc3ncn[nH]3)c(O)c3ccccc23)cc1	-	46.2[fluorescence artefact?]	50.4	-	-	.
O=c1ccc(-c2ccccc2)n[nH]1	3.0	-	-	-	-	-
C/C(=N\Nc1ccc(C(=O)O)cc1)c1nc2ccccc2n1C	-	-	-	116	+	.
COc1ccc(NC(=O)c2cc(-c3ccco3)nc3ccccc23)cc1S(=O)(=O)N1CCOCC1	-	38	-	50	-	-
O=C(Cn1c(=O)oc2ccccc21)Nc1ccccc1N1CCOCC1	-	-	-	-	-	-
CC(C)C(=O)NNc1ccc(C(F)(F)F)cn1	3.6	-	-	-	-	-
CC1=CC2=NC(=O)/C(=C\c3cc(C)n(-c4ccccc4F)c3C)C(=N)N2O1	-	-	-	-	?	-
CC(C)CCn1c(=O)c2ccccc2n2c(CCl)nnc12	-	-	-	-	-	-
CC(C)Cn1c(SCC(=O)NCc2ccc(Cl)cc2)nnc1-c1cccc(S(=O)(=O)N2CCOCC2)c1	-	-	-	-	-	-
O=C(CC1(O)C(=O)N(CCc2ccccc2)c2ccccc21)c1ccccn1 (stereo unspecified)	-	-	-	-	-	-
O=C(O)c1ccc2c(=O)n(-c3ccc(F)c(Cl)c3)c(=S)[nH]c2c1	-	-	-	-	-	-
O/N=C/c1ccc(-c2cc(Cl)ccc2Cl)o1	-	-	-	-	-	-
Cc1ccc(-c2c(C)c(-c3ccc(F)cc3)nc(N)c2C#N)o1	-	-	-	75	76	-
O=C(NCCN1CCOCC1)c1nn2c(c1Cl)NC(c1ccccc1)CC2C(F)(F)F (stereo unspecified)	-	45.3	-	-	-	-
CC(C)Cn1c(N)c(C(=O)COC(=O)c2cc(C3CC3)nc3ccccc23)c(=O)n(C)c1=O	-	-	-	118	-	.
COC/C=C/C1=CC2=CC(=O)C(C)(OC(=O)c3cnc4ccccc4n3)C(=O)C2=CN1CC(C)C (stereo unspecified)	.	.	.	.	.	-
CC(=O)c1ccc2c(c1)N(CCCN(C)C)c1ccccc1S2	.	.	.	.	.	50
O=C(N/N=C/c1ccc(F)cc1)c1cccc(NC(=O)c2ccccc2Cl)c1	.	.	-	-	-	-
CC(=O)Nc1c(Br)cc(N2C(=O)CCC2=O)cc1Br	3.1	-	-	-	-	-
Cc1nc(NC(=O)C(C)(C)C)sc1-c1csc(N)n1	.	.	.	.	.	-
SMILES	PERK inh	eIF4E-4G inh	PfM18AAP inh	PABP polyA inh	eIF4H inh	PABP1 MLLE inh
CCCN(CCC)S(=O)(=O)c1ccc(C(=O)OCCN2C(=O)c3cccc4c(N5CCOCC5)ccc(c34)C2=O)cc1	-	31[fluorescence artefact?]	-	118	129	-
COc1ccccc1-c1nnc2n1N=C(c1ccc(O)c(O)c1)CS2	-	-	69	-	-	-
COc1cccc(C(=O)N/N=C(/c2ccccc2)c2ccccn2)c1	-	-	-	-	-	-
Nc1ncnc2c1ncn2[C@@H]1O[C@H](COP(=O)(O)O)[C@@H](O)[C@H]1O	.	.	-	-	-	-
CCN=C(N/N=C/c1ccc([N+](=O)[O-])cc1)SC	-	31[fluorescence artefact?]	-	-	-	-
NC(=O)C(c1cccc(Cl)c1)c1ncc(C(F)(F)F)cc1Cl (stereo unspecified)	-	-	-	-	-	-
Cc1ccc(NC(=O)CN(C)C(=O)Cc2ccc(Cl)cc2Cl)cc1	.	.	-	-	-	-
CC(C)n1nc(C(=O)Oc2cc(Cl)ccc2Cl)c2ccccc2c1=O	-	-	-	-	-	-
Cc1cccc2cc3c(NC(=O)C(C)(C)C)nn(CC(C)C)c3nc12	.	.	-	-	-	-
CCn1cnc2c1c(=O)n(CC(=O)NCC(F)(F)F)c(=O)n2Cc1ccccc1	-	-	-	+	99	-
N#CC1(NC(=O)CSc2nnc(-c3ccccc3F)n2N)CCCCC1	.	.	.	.	.	-
CC(C)=NN/C(N)=N/C(=S)Nc1ccc(C)cc1	-	-	29	-	-	-
Cc1onc(-c2ccccc2Cl)c1C(=O)Nc1ncn[nH]1	-	-	54	-	-	-
O=S(=O)(c1cc(Cl)ccc1Cl)N1CC2CCCN2c2ccc(C(F)(F)F)cc21 (stereo unspecified)	-	-	-	-	-	-
COC(=O)CN1C(=O)N/C(=C/c2cc(OC)c(OC)cc2C)C1=O	-	-	-	-	-	-
Cc1ccc(S(=O)(=O)NCC(=O)OC(C)C(=O)Nc2ncc(Cl)cc2Cl)cc1 (stereo unspecified)	-	-	-	-	-	-
Cc1ccccc1CN1C[C@@H]2C[C@@H](c3cn[nH]c3-c3ccccc3)N3CCC[C@@]23C1=O	-	-	-	-	-	-
Cn1c(Cc2nc(-c3cnccn3)no2)nnc1SCC(=O)Nc1ccccc1	-	-	-	-	-	-
N#Cc1ccsc1NC(=O)c1ccc(Cl)c([N+](=O)[O-])c1	4.3	-	-	-	-	-
Cc1ccc(S(=O)(=O)NCc2ccc(C(=O)N3CCCC3)cc2)cc1	-	-	-	78	6.8	-
CC1(C)OC(=O)C2(Cc3ccccc3N3CCCCC32)C(=O)O1 (stereo unspecified)	-	-	29	-	-	-
Cn1nc([N+](=O)[O-])nc1N1CCN(c2ccc(F)cc2)CC1	-	-	28	-	-	-
Cc1cc(=O)oc2cc(OCc3ccc(C(=O)OCC(=O)NC4CCS(=O)(=O)C4)cc3)ccc12 (stereo unspecified)	-	-	-	55.2	98.9	-
C[C@@H]1CN([C@H](C)CO)C(=O)c2cc(Br)cnc2O[C@H]1CN(C)C(=O)Nc1ccccc1F	.	.	.	.	.	-
N#C/C(=C/c1ccccc1OCc1ccc(F)cc1)c1ccc(C(=O)O)cc1	.	.	-	65	-	-
CCOc1cc(/C=C2\CN(CC)C/C(=C\c3ccc(O)c(OCC)c3)C2=O)ccc1O	.	.	29	-	-	-
Cc1ccccc1NS(=O)(=O)c1nnc(NC(=O)C(C)C)s1	.	.	-	-	-	-
c1ccc(Cn2ccc(-c3cnc(-c4ccccc4)s3)n2)cc1	-	-	-	-	93	-
COc1ccc2ccccc2c1C1CC(=O)N2CN(C)CSC2=C1C#N (stereo unspecified)	-	49[fluorescence artefact?]	-	-	-	-

Source: PubChem BioAssay
